# Reference: PubChem BioAssay (NCATS)
# Results filed as inconclusive are left out. Calls of active or inactive are those of the source. Unless noted, calls follow the shape of the dose curve; as a rule, active = well fitted curve in the direction sought with a large enough effect; inconclusive = small, poorly fitted or top-dose-only effect, or another doubt; inactive = no such curve, though single readings can be large; an effect the other way counts as inactive or inconclusive.
# Tests used:
# [1] = biological target: DNA repair nuclease/redox regulator APEX1 (Homo sapiens) (UniProt P27695); experiment: qHTS Validation Assay for Inhibitors of the Human Apurinic/apyrimidinic Endonuclease 1 (APE1) (AID 1705;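 also: TAMRA fluorescence gain over two minutes as APE1 cuts a quenched THF abasic duplex; % is scaled to controls: 0 for no effect and ±100 for the full control effect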)
# DNA repair nuclease/redox regulator APEX1 (Homo sapiens), sequence (P27695 whole entry, looked up): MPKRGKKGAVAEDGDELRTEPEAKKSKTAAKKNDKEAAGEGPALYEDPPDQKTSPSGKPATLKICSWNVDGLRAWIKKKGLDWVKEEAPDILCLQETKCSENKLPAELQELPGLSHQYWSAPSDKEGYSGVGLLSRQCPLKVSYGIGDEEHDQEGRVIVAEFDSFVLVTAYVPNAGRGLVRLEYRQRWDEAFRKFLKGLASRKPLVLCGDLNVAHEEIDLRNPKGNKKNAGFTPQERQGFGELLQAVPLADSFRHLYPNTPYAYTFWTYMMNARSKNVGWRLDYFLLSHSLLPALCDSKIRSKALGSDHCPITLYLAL
# Outline: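 Read-out: TAMRA fluorescence (525 nm ex, 598 nm em) from cleavage of a quenched THF abasic-site duplex, 50 nM final; activity taken as intensity change between third and first of three reads 60 s apart.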
# [2] = Counterscreen for APE1 Inhibitors: Fluorescent Dye Displacement Validation Assay (AID 1707);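 also: plate controls were ThO with dsDNA and no compound for no effect and ThO without dsDNA for full effect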
# Outline: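 Assay buffer: Tris-HCl pH7.5 with 50mM NaCl, 2 mM MgCl2, 0.01% Tween-20. Dye 250 nM, duplex 50 nM final. Readout: decrease in ThO endpoint fluorescence, 480 nm excitation, 540 nm emission.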
# [3] = biological target: Endonuclease 4 (Escherichia coli (strain K12)) (UniProt P0A6C1); experiment: Counterscreen for APE1 Inhibitors: qHTS Validation Assay for Inhibitors of Endonuclease IV (AID 1708); also: % is scaled to controls: 0 for no effect and ±100 for the full control effect
# Outline: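 qHTS concentration-response format; LOPAC1280 tested under APE1-screen conditions. 2 nM enzyme, 15 min compound preincubation at RT, then 50 nM TAMRA/BHQ-2 abasic substrate; kinetic fluorescence read, three reads at 60 s intervals.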
# [4] = qHTS for differential inhibitors of proliferation of Plasmodium falciparum line 7G8 (AID 1815);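 also: potency is read from the fitted curve at half-maximal effect; parasite growth measured after three days of incubation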
# [5] = qHTS for differential inhibitors of proliferation of Plasmodium falciparum line Dd2 (AID 1882); conditions: Potency: Plasmodium falciparum Dd2 proliferation inhibition; also: nearly all actives have a fitted effect of over 65% in size; also: potency is read from the fitted curve at half-maximal effect;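 as to activity change, negative = inhibition: plate controls were DMSO vehicle for no effect and 0.29 µM artemisinin for full effect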
# Outline: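 Dd2-infected erythrocytes (0.3% parasitemia, 2.5% hematocrit final) incubated with compound 72 h at 37 C, 5% CO2; lysed with saponin/Triton buffer containing SYBR Green I, incubated overnight in the dark, then read by fluorescence (485/535 nm). Normalized to 0.29 uM artemisinin and DMSO.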
# [6] = qHTS for differential inhibitors of proliferation of Plasmodium falciparum line W2 (AID 1883); conditions: Potency: Plasmodium falciparum W2 proliferation inhibition;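 also: potency is read from the fitted curve at half-maximal effect; parasites grown with compound for 72 h before lysis and staining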
# [7] = biological target: ATP-dependent DNA helicase Q1 (Homo sapiens) (UniProt P46063); experiment: qHTS Validation Assay for Inhibitors of RecQ-Like Dna Helicase 1 (RECQ1) (AID 2353);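 also: plate controls were DMSO vehicle for no effect and enzyme-free control for full effect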
# ATP-dependent DNA helicase Q1 (Homo sapiens), sequence (P46063 whole entry, looked up): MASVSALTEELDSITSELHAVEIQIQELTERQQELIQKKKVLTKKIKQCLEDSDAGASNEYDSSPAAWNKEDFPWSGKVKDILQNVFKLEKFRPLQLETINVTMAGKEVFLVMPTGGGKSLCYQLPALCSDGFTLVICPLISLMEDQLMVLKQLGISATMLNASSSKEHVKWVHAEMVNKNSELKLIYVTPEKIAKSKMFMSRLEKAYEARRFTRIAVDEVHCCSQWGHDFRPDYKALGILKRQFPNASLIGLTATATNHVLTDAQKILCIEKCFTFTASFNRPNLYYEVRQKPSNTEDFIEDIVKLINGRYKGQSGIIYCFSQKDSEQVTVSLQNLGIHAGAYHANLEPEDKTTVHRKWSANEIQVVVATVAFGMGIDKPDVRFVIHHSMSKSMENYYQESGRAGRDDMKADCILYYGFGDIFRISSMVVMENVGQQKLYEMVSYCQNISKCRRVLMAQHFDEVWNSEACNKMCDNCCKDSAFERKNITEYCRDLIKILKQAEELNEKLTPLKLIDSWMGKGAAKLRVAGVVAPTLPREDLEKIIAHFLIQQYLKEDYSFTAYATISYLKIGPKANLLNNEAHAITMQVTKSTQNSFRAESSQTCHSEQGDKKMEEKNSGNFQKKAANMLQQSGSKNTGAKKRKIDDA
# Outline: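 50 nM RECQ1T1 preincubated 15 min with compound in Tris pH 8.0 buffer with MgCl2, DTT, Tween-20 and 2.5 ug/ml poly(dI-dC); started with 200 nM TAMRA/BHQ-2 forked duplex and 2 mM ATP. Unwinding read as fluorescence (525/598 nm), two reads 2 h apart.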
# [8] = Quantitative high throughput screen for delayed death inhibitors of the malarial parasite plastid, 48 hour incubation (AID 488752); also: nearly all actives have a fitted effect of over 65% in size; also: potency is read from the fitted curve at half-maximal effect; as to activity change, negative = inhibition: % is scaled to controls: 0 for no effect and ±100 for the full control effect
# Outline: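 Readout is firefly luciferase luminescence from a reporter integrated into the parasite genome, with lower signal taken as inhibited growth. Infected red cells (0.1% parasitemia, 2% hematocrit final) are cultured with compound for one 48 h cycle at 37 C.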
# [9] = biological target: M-phase phosphoprotein 8 (Homo sapiens) (UniProt Q99549); experiment: qHTS Validation Assay for Inhibitors for MPP8 Chromodomain Interactions with Methylated Histone Tails (AID 488949);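 also: AlphaScreen signal from MPP8 chromodomain bound to biotinylated H3K9me3 peptide; top concentration of the series differs between compounds; % is scaled to controls: 0 for no effect and ±100 for the full control effect; nearly all actives have a fitted effect of over 55% in size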
# M-phase phosphoprotein 8 (Homo sapiens), sequence (Q99549 whole entry, looked up): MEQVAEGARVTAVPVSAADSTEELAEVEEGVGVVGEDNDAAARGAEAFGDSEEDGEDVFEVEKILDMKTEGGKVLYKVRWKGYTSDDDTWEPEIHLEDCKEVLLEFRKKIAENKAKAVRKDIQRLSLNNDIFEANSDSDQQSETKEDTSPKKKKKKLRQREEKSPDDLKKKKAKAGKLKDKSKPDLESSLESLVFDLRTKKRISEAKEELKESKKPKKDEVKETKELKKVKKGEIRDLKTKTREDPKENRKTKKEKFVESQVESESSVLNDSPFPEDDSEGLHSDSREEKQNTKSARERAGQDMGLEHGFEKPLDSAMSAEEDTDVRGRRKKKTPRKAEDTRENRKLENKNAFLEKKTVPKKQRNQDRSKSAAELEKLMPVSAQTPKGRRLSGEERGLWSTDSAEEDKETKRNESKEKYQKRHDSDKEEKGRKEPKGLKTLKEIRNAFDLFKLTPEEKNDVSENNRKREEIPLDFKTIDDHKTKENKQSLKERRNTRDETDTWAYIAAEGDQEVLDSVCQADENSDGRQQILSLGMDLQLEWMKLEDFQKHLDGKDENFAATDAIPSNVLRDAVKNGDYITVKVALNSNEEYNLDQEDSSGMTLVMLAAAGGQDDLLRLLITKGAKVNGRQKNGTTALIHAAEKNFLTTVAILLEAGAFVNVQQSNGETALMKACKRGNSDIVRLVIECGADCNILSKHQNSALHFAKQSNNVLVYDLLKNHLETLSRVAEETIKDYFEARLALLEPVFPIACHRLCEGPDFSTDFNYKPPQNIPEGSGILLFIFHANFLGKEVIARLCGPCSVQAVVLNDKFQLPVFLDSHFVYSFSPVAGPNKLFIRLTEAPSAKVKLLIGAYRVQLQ
# Outline: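 AlphaScreen read-out: streptavidin donor and nickel chelate acceptor beads (final 10 ug/mL), 30 min in the dark at RT. Complex of 50 nM MPP8 and 50 nM b-H3(1-18)K9me3 peptide had been exposed to compounds for 30 min beforehand.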
# [10] = biological target: Transient receptor potential cation channel subfamily V member 1 (Homo sapiens) (UniProt Q8NER1); experiment: HTS Assay for Compounds that Act as Enhancers of the Vanilloid Receptor 1 (AID 488979); also: 0% is about no effect
# Transient receptor potential cation channel subfamily V member 1 (Homo sapiens), sequence (Q8NER1 whole entry, looked up): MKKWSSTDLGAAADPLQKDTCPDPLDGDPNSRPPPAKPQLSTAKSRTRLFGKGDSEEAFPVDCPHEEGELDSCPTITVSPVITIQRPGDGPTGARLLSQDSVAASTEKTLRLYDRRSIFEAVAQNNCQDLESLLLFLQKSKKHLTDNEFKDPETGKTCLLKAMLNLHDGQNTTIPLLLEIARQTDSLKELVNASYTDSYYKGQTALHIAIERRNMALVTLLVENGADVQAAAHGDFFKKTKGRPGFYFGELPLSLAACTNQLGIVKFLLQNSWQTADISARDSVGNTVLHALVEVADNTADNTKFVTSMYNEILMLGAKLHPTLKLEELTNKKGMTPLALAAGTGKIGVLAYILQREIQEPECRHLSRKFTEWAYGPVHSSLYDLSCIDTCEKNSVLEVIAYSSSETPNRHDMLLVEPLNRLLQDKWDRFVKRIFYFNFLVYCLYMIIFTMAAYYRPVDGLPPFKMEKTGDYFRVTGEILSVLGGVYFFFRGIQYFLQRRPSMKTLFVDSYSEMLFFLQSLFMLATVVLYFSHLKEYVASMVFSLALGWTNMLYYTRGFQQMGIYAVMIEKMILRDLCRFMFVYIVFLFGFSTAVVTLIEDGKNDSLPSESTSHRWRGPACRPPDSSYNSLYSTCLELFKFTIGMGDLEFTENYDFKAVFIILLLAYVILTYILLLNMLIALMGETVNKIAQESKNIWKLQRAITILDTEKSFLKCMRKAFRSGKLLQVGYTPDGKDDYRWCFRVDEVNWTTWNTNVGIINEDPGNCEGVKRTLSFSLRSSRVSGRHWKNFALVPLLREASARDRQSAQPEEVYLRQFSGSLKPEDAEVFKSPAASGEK
# Outline: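 Calcium influx kinetics via Fluo-8 (480/520 nm) in TRPV1-expressing cells, 2000/well cultured overnight at 35.5C. Compound-alone read 3 min (agonist phase), followed by EC20 capsaicin challenge for 2 min (enhancer phase).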
# [11] = biological target: Thyrotropin receptor (Homo sapiens) (UniProt P16473); experiment: qHTS Assay for Antagonists of the Thyroid Stimulating Hormone Receptor (AID 488980); also: 0% is about no effect
# Outline: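 TSHR-HEK293 cells; 70 uM RO 20-1724 PDE inhibitor; compound + EC80 TSH (4 nM final); anti-cAMP cryptate antibody/cAMP-d2 in lysis buffer, 30 min RT; HTRF 665/620 nm read.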
# [12] = biological target: Thyrotropin-releasing hormone receptor (Homo sapiens) (UniProt P34981); experiment: qHTS for Small Molecule Agonists and Allosteric Enhancers of Human TRH Receptor: Validation Screen for Agonists (AID 493127;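 active = calcium activation more than 3 SD above the typical response in the agonist read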;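 also: intracellular calcium rise by fluo-8 fluorescence before TRH EC20 addition; 0% is about no effect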); conditions: TRH receptor agonist cell assay; at 2 µM; stronger effect = higher value
# Thyrotropin-releasing hormone receptor (Homo sapiens), sequence (P34981 whole entry, looked up): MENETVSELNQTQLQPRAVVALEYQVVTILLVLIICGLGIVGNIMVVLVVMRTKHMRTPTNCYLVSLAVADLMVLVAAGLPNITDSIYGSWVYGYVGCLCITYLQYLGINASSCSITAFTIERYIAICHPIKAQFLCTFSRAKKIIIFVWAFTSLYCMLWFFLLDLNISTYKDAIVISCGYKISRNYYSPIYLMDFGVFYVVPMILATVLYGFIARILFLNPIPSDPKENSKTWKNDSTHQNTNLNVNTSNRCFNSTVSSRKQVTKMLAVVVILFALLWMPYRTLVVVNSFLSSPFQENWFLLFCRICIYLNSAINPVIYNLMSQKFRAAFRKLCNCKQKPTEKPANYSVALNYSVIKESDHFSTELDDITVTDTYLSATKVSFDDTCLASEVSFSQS
# Outline: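 Cells 2000/well, 10% FCS, 18 h 33.5C/5% CO2 → fluo-8 Ca dye, RT 30 min–1.5 h → FDSS baseline 10 × 1 s → compound added → 230 cycles (1 s/cycle) agonist mode. TRH controls.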
# [13] = biological target: Galactokinase (Homo sapiens) (UniProt P51570); experiment: qHTS Validation Assay for Inhibitors of Human Galactokinase (GALK) (AID 493189); also: 0% is about no effect
# Galactokinase (Homo sapiens), sequence (P51570 whole entry, looked up): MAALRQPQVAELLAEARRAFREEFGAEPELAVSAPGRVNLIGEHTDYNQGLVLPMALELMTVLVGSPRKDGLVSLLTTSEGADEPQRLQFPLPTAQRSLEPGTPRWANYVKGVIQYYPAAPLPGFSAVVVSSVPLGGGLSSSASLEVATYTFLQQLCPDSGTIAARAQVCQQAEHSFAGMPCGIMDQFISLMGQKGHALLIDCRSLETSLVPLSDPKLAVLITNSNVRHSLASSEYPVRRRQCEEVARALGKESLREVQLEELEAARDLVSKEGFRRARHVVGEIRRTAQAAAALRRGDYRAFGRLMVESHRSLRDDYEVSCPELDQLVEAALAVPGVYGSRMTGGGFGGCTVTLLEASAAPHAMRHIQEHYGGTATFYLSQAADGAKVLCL
# Outline: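 Luminescence from leftover ATP (Kinase-Glo Plus, 10 min) served as read-out after a 1 h room-temperature reaction of 5 nM GALK, 100 uM galactose and 35 uM ATP at pH8.0.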
# [14] = Validation screen for small molecules that induce DNA re-replication in SW480 colon adenocarcinoma cells (AID 504364); also: 0% is about no effect
# Outline: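 250 cells/well; compound pinned in; 48 hr, 37 C, 5% CO2; Hoechst added, 40 min; nuclear fluorescence imaged, 405 ex / 500-530 em; re-replication scored as increase in high-intensity nuclei.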
# [15] = biological target: Catechol O-methyltransferase (Homo sapiens) (UniProt P21964); experiment: Confirmatory Screen for Target Class Profiling of Small Molecule Inhibitors of Methyltransferases (AID 1745852); conditions: MTase-Glo luminescence, SAH detection, recombinant enzyme; measured here: COMT max response; stronger effect = lower value
# Catechol O-methyltransferase (Homo sapiens), sequence (P21964 whole entry, looked up): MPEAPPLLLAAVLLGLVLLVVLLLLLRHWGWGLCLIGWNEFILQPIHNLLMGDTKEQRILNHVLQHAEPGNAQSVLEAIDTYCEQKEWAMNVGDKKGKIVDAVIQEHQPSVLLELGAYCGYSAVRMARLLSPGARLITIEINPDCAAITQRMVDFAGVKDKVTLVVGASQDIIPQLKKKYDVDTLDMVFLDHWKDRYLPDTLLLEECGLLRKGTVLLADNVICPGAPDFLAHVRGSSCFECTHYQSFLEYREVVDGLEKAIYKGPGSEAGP
# [16] = biological target: Guanidinoacetate N-methyltransferase (Homo sapiens) (UniProt Q14353); experiment: as above; conditions: activity change, negative = inhibition: at 57.3 µM (top of the series) unless noted
# [17] = biological target: Nicotinamide N-methyltransferase (Homo sapiens) (UniProt P40261); experiment: as above; conditions: MTase-Glo luminescence, SAH detection, recombinant enzyme; measured here: NNMT max response; stronger effect = lower value
# Nicotinamide N-methyltransferase (Homo sapiens), sequence (P40261 whole entry, looked up): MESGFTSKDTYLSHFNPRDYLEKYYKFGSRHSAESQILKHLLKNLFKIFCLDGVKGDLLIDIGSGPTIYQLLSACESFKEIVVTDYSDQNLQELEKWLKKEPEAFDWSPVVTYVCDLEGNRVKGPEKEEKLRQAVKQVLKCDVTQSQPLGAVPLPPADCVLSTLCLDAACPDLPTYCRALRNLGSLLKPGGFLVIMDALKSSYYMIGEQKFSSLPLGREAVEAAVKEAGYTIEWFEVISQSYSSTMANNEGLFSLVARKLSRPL
# [18] = biological target: Phenylethanolamine N-methyltransferase (Homo sapiens) (UniProt P11086); experiment: as above; conditions: MTase-Glo luminescence, SAH detection, recombinant enzyme; measured here: PNMT max response; stronger effect = lower value
# Phenylethanolamine N-methyltransferase (Homo sapiens), sequence (P11086 whole entry, looked up): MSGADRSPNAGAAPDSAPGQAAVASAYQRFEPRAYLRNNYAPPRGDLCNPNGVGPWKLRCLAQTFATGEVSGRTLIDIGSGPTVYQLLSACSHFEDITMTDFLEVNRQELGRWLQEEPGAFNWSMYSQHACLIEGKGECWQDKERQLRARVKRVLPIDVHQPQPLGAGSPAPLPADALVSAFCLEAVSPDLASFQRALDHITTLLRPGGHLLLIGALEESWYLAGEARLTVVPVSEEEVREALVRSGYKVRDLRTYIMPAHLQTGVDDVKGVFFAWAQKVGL
# [19] = qHTS for differential inhibitors of proliferation of Plasmodium falciparum line GB4 (AID 1816); conditions: Potency: Plasmodium falciparum GB4 proliferation inhibition;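 also: potency is read from the fitted curve at half-maximal effect; parasite growth measured after 72 h incubation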
# [20] = qHTS for differential inhibitors of proliferation of Plasmodium falciparum line 3D7 (AID 1876); also: potency is read from the fitted curve at half-maximal effect
# [21] = qHTS for differential inhibitors of proliferation of Plasmodium falciparum line D10 (AID 1877);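 also: potency is read from the fitted curve at half-maximal effect; parasites grown with compound for 72 h before DNA staining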
# [22] = qHTS for differential inhibitors of proliferation of Plasmodium falciparum line HB3 (AID 1886); conditions: Potency: Plasmodium falciparum HB3 proliferation inhibition;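 also: potency is read from the fitted curve at half-maximal effect; parasites grown with compound for 72 h before SYBR Green readout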
# [23] = qHTS Assay for Modulators of Human Peripheral Myelin Protein 22 (PMP22) Expression/Activity (AID 1967; active = well fitted curve in the direction sought with a large enough effect in the signal ratio; the % refers to the signal ratio;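 also: 0% = untreated cells and 100% end not stated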)
# Outline: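 Mouse MSC80 Schwann line, Pmp22 promoter–CBG68 reporter, EF-alpha–CBR internal control. 24h compound exposure, 37 °C/5% CO2, DMEM + 10% FBS. Readout: corrected green/red luminescence ratio, normalized to untreated cells; concentration-response curves fitted and classified.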
# [24] = biological target: Ferritin light chain (Equus caballus) (UniProt P02791); experiment: qHTS Validation Assay for Identification of Novel General Anesthetics (AID 2323); also: % is scaled to controls: 0 for no effect and ±100 for the full control effect
# Ferritin light chain (Equus caballus), sequence (P02791 2-175 limits assumed): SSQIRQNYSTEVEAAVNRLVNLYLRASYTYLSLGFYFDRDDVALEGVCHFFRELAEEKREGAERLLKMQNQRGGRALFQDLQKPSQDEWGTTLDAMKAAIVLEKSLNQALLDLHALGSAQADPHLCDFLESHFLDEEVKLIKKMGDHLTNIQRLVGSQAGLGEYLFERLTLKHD
# Outline: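 10 uM horse-spleen apoferritin + 1-AMA (50% saturated, PBS); cpd pin-transferred, 10 min RT. Ex 380/Em 535 nm endpoint. Activity normalized between free 1-AMA and 1-AMA/apoferritin; 4-parameter Hill fit of concentration-response.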
# [25] = biological target: RecQ-like DNA helicase BLM (Homo sapiens) (UniProt P54132); experiment: qHTS Validation Assay for Inhibitors of Bloom's syndrome helicase (BLM) (AID 2364);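 also: plate controls were DMSO vehicle for no effect and enzyme-free control for full effect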
# Outline: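 Forked 20-bp duplex substrate (200 nM, TAMRA/BHQ-2) plus 2 mM ATP added after 15 min compound preincubation with 50 nM enzyme, pH 8.0, poly(dI-dC) 2.5 ug/ml. Strand separation followed by fluorescence (525/598 nm) over 2 h, normalized to enzyme-free and DMSO controls.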
# [26] = Quantitative high throughput screen for delayed death inhibitors of the malarial parasite plastid, 96 hour incubation (AID 488745); also: potency is read from the fitted curve at half-maximal effect; nearly all actives have a fitted effect of over 70% in size
# Outline: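 Infected erythrocytes were added to compound in Albumax-supplemented RPMI 1640 at 0.1% parasitemia and 2% hematocrit (final), incubated 96 h at 37 C under 5% CO2, then luciferase reagent was added and luminescence measured.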
# [27] = biological target: Voltage-gated inwardly rectifying potassium channel KCNH2 (Homo sapiens) (UniProt Q12809); experiment: qHTS Assay for Small Molecule Inhibitors of the Human hERG Channel Activity (AID 588834);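 also: top concentration of the series differs between compounds; % is scaled to controls: 0 for no effect and ±100 for the full control effect; lower thallium flux fluorescence means stronger hERG block; nearly all actives have a fitted effect of over 50% in size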
# Outline: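 Concentration-response qHTS measuring drop in thallium-sensitive dye signal. U2OS cells carrying BacMam hERG; compound exposure ~10 min, then stimulation buffer and 2 min read at 1 sec intervals.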
compound,measurement,setting,value
C#C[C@]1(O)CC[C@H]2C3CCC4=Cc5oncc5CC4(C)C3CCC21C (some centres not stated),Potency,[1],inactive
same,outcome,[2],inactive
same,Potency,[3],inactive
same,Potency,[4],8.91 µM (active)
same,Potency,[5],inactive
same,Potency,[6],8.91 µM (active)
same,outcome,[7],inactive
same,Potency,[8],inactive
same,Potency,[9],inactive
same,outcome,[10],inactive
same,outcome,[11],inactive
same,activation,[12],1.44% (inactive)
same,outcome,[13],inactive
same,Potency,[14],inactive
CC(=O)NC1CC2(CCN(Cc3ccc(O)cc3)CC2)c2ccccc21 (configuration not stated),activity,[15],6.67%
same,"activity change, negative = inhibition",[16],7.28% [at 85.7 µM]
same,activity,[17],12.2%
same,activity,[18],5.3%
CNc1cc(C2CC(NC(=O)COc3ccc(Cl)cc3C)C2)nc(N)n1 (configuration not stated),activity,[15],7.09%
same,"activity change, negative = inhibition",[16],2.13%
same,activity,[17],-5.16%
same,activity,[18],6.12%
C[C@H]1c2cccc(O)c2C(O)=C2C(=O)[C@]3(O)C(O)=C(C(N)=O)C(=O)C(N(C)C)[C@@H]3[C@@H](O)C21 (some centres not stated),Potency,[1],inactive
same,outcome,[2],inactive
same,Potency,[3],inactive
same,Potency,[4],4.47 µM (active)
same,Potency,[19],8.91 µM (active)
same,Potency,[20],1 µM (active)
same,Potency,[21],11.2 µM (active)
same,Potency,[5],5.01 µM (active)
same,Potency,[6],1 µM (active)
same,Potency,[22],6.31 µM (active)
same,outcome,[23],inactive
same,outcome,[24],inactive
same,outcome,[7],inactive
same,Potency,[25],inactive
same,Potency,[26],0.37 µM (active)
same,Potency,[8],6.57 µM (active)
same,Potency,[9],inactive
same,outcome,[10],inactive
same,activation,[12],-0.125% (inactive)
same,outcome,[13],inactive
same,Potency,[27],inactive
Cn1c(=O)c2ccnn2c2ccc(C(=O)NCC3CCN(Cc4ccccc4F)CC3)cc21,activity,[15],3.91%
same,"activity change, negative = inhibition",[16],6.11%
same,activity,[17],-38.8%
same,activity,[18],2.1%
